The target in the first assay is TEAD3. In words: pooled miR-30 sensor sort-seq; sequence = guide strand. The following applies: shRNA.
As to TATAGCGTGCAATCAACTCATT, the sensor-assay potency score (higher = more potent) is -1.09.

In the case of TTGATCATGTACTCGCACATGG, the sensor-assay potency score (higher = more potent) stood at 0.181.

Turning to TTTAATATAGCGTGCAATCAAC, the sensor-assay potency score (higher = more potent) is -1.47.

Regarding TTGTTCTGCAGGACACTGGCAG, the sensor-assay potency score (higher = more potent) was -0.245.

For the sequence TCTGACAGGATGATCTTCCGCC, the sensor-assay potency score (higher = more potent) was 0.971.

With TTGAGGTCGGCCCAGAACTTGA, the sensor-assay potency score (higher = more potent) is -1.66.

For the sequence TATGCAAACAGTGAGGACCTTC, the sensor-assay potency score (higher = more potent) is -0.217.

Turning to TTCTCGTCCGAGTCTTCCCCGT, the sensor-assay potency score (higher = more potent) is -0.997.

Consider TTCTCTACCACCTGTTTGCCAA, for which the sensor-assay potency score (higher = more potent) is -0.68.

Consider TACTCCCGCACCTTCTTCCGAG, for which the sensor-assay potency score (higher = more potent) is -0.896.

The target of another assay is TECPR1. Described as above. To be noted: shRNA.
Consider TCACCAACCATCTCAATCCAAC, for which the sensor-assay potency score (higher = more potent) was -1.66.

With TTGAGGTCAATATTGGTCCAGG, the sensor-assay potency score (higher = more potent) was -0.869.

For TTGGTCTCGTTCAGCACTGGGA, the sensor-assay potency score (higher = more potent) was -0.998.

Take TTCCACTTCTTGTCTTTCGTGT: the sensor-assay potency score (higher = more potent) amounted to 0.613.

Turning to TATGAGGCAGGGAAGTCGCTGG, the sensor-assay potency score (higher = more potent) was -0.217.

In turn, TGTGGTACCAGCAGTCACCGGC showed a sensor-assay potency score (higher = more potent) of 0.193.

Turning to TAGATGTTACTGGTGCTGCTGG, the sensor-assay potency score (higher = more potent) is -0.642.

On to TTGTCTTTCGTGTAGGTGGCGG, for which the sensor-assay potency score (higher = more potent) was -0.464.

For the sequence TTGTTGGACACGTGCTCCCAGC, the sensor-assay potency score (higher = more potent) was -1.68.

TTCCACGGTATCTTCTGCGGTC: the sensor-assay potency score (higher = more potent) is -0.344.

As to TTCTTGTCTTTCGTGTAGGTGG, the sensor-assay potency score (higher = more potent) was -0.581.

The target of another assay is TEF. Described as above. The following applies: shRNA.
Turning to TTCTTCTTGCGTCTTGTCCAGT, the sensor-assay potency score (higher = more potent) is -0.866.

Consider TTGGTGACTCTAGACTAGGTGT, for which the sensor-assay potency score (higher = more potent) turned out to be 0.324.

TTGTCCAGTACTTTTCATCCTT gave a sensor-assay potency score (higher = more potent) of 0.089.

As to TACTTGGACACGATGGTCTTGC, the sensor-assay potency score (higher = more potent) is -0.169.

As for TTGCGTCTTGTCCAGTACTTTT, the sensor-assay potency score (higher = more potent) is -1.72.

In the case of TAGACTAGGTGTCTTGCCCTGC, the sensor-assay potency score (higher = more potent) is -0.327.

Sequence TCATCCTTCTGCTCGTCGGGGA came in with a sensor-assay potency score (higher = more potent) of 0.16.

Take TATGGGATGGTCTTGTCCCAGA: the sensor-assay potency score (higher = more potent) was -1.26.

Regarding TAGCTCTGCTACAGGCAGCAGC, the sensor-assay potency score (higher = more potent) was -0.912.

Take TTTAGCTGCCACGTTGTTCTTC: the sensor-assay potency score (higher = more potent) is -0.221.

A further assay deals with TELO2. The assay is described as above. The following applies: shRNA.
Consider TAGGCATCGATGTGGAAGCGAA, for which the sensor-assay potency score (higher = more potent) was -1.36.

With TGTAAGAACAGAAGCTTCTGGG, the sensor-assay potency score (higher = more potent) was determined as 0.738.

As to TTGCCCAGCAGCGTCTCCCGGA, the sensor-assay potency score (higher = more potent) was -1.12.

For the sequence AAACTCATCATCGCTGTCCAGG, the sensor-assay potency score (higher = more potent) was -1.32.

Turning to TTCTGGGTCATCACAAACTGGG, the sensor-assay potency score (higher = more potent) is -0.844.

Consider TTGGAGAGAGTCCACAACCGCC, for which the sensor-assay potency score (higher = more potent) is -1.23.

In turn, TTCATCAGCCGGAAGCTGGGGC gave a sensor-assay potency score (higher = more potent) of 0.0431.

As to TAGTTGAGGGCATAGAACTGTG, the sensor-assay potency score (higher = more potent) is -0.752.

Turning to TTCTTGTTCTTCACCACCAGGT, the sensor-assay potency score (higher = more potent) was -0.407.

The record behind these values is the OligoGym collection.
Note: reference of the scale not given here.
